# In PubChem BioAssay AID2530 (National Center for Advancing Translational Sciences (NCATS), 2010):
# Inconclusive results are not listed. Values without a mark were called inactive. The source made the active and inactive calls. Calls follow the shape of the dose curve; as a rule, active = well fitted inhibition curve with a large enough effect; inconclusive = small, poorly fitted or top-dose-only effect; inactive = flat fitted curve, though single readings scatter.
# Target: Luciferin 4-monooxygenase (Photuris pensylvanica) (UniProt Q27757)
# Test: Secondary Assay for Luciferase (Kinase-Glo TM) Inhibition Counterscreen;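 as to activity, negative = inhibition: 0% = DMSO only and -100% = 40 µM SIB 1757 full inhibition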
# Details: Kinase-Glo luciferase enzyme, luminescence; series mostly up to 58.1 µM; activity, negative = inhibition: at the top concentration
# Method in brief: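 Inhibition was fitted with the Hill equation after normalizing luminescence to DMSO (basal) and 40 uM SIB 1757 (full inhibition). Kinase-Glo luciferase ran for 8 min at room temperature in imidazole buffer pH 7.2 with KCl, MgCl2 and 10 uM ATP.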
# Potency is read from the fitted curve at half-maximal effect.
SMILES,"activity, negative = inhibition [%]",Potency
Cc1ccc(NS(=O)(=O)c2ccc3c(c2)CCN(C(=O)C(F)(F)F)C3)cc1C,-1.2,–
CC(=O)N(C1=C(Cl)C(=O)c2ccccc2C1=O)c1ccc(C(=O)O)cc1,-4.24,–
O=C1CCc2cc(S(=O)(=O)Nc3cccc(Cl)c3)ccc2N1,-0.248,–
O=C1c2ccccc2C(=O)N1C1CCCCC1,0.793,–
COc1ccc(N2C(=O)c3ccccc3C2=O)cc1,-5.5,–
COc1cccc(NS(=O)(=O)c2ccc3c(c2)CCC(=O)N3)c1,0.18,–
Cc1cc(N2C(=O)c3ccccc3C2=O)n[nH]1,1.57,–
O=c1[nH]c2ccccc2n2c(-c3ccccc3)nnc12,-2.79,–
CCCCN1C(=O)c2ccccc2C1=O,0.2,–
O=C1c2ccccc2C(=O)N1c1nccs1,1.91,–
O=C1CCc2cc(S(=O)(=O)NCc3ccccc3)ccc2N1,-4.55,–
c1ccc2nc(-c3nc4ccccc4[nH]3)ccc2c1,–,5.8 µM (active)
COc1ccccc1NS(=O)(=O)c1ccc2c(c1)CCC(=O)N2,1.44,–
O=C1c2ccccc2C(=O)N1c1cccc2ncccc12,-0.367,–
Cc1ccc(C)c(OC2=NS(=O)(=O)c3ccccc32)c1,–,inactive
Cc1ccc(C(=O)/C=C/C(=O)c2ccc(C)cc2)cc1,-0.776,–
O=S1(=O)N=C(Oc2ccc(Cl)cc2)c2ccccc21,-4.07,–
Cc1ccc(NS(=O)(=O)c2cccc(Cl)c2)cc1C,2.39,–
Oc1ccc(O)c2c1C1c3ccccc3C2c2ccccc21,1.66,–
Cc1ccccc1NS(=O)(=O)c1ccc2c(c1)CCC(=O)N2,0.467,–
O=C1CCc2cc(S(=O)(=O)Nc3cccc(-c4ccccc4)c3)ccc2N1,-0.362,–
